Measured values reported in PubChem BioAssay AID521 (Sanford-Burnham Center for Chemical Genomics, 2006).
“And” between values parts separate entries of the source, which are not always exact repeats. Identical values can stand only once. The whole screen tested about 110,000 compounds, of which about 730 (0.66%) were called active. Cut-off read from the data, not from the text of the source: active = inhibition above about 50%; inconclusive = no clear call, values can overlap the other calls; inactive = below that. Many of the other results were omitted from the sample, so actives are more common in it than they were. Where a structure was tested more than once in an assay, its records may differ in their call.

Molecular target: Tyrosine-protein phosphatase non-receptor type 7 (Homo sapiens) (UniProt P35236)
Sequence (P35236 whole entry, looked up): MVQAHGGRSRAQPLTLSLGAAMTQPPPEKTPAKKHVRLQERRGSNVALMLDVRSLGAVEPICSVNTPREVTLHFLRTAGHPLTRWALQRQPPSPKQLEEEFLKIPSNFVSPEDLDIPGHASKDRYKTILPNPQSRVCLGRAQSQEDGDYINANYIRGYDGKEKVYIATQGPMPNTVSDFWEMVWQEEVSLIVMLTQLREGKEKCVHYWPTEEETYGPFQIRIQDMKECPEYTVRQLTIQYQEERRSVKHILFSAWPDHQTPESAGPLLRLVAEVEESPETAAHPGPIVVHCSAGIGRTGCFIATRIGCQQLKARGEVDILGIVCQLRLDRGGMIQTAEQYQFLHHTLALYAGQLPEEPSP
Assay: HePTP tyrosine phosphatase activity blockers – biochemical, absorbance, leukemia target, primary screen (AID 521);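 note: plate controls were vehicle for no effect and reference inhibitor for full effect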
Conditions: recombinant HePTP phosphatase activity, OD absorbance; at 20 µM; stronger effect = higher value

inhibition, active:
CCOC(=O)c1c(NC(=O)C2CC2c2ccccc2)sc2c1CCC2 (stereo unspecified) 77.8%, CCOc1ccc(N/C(=N\S(=O)(=O)c2ccc(NC(C)=O)cc2)Nc2nc(C)cc(C)n2)cc1 104%, Cc1ccc(N2NC(=O)/C(=C/c3ccc4c(c3)OCO4)C2=O)cc1Cl 66.6%, COc1ccc(C(=O)ON=C2c3ccccc3-c3ccccc32)cc1OC 62.3%, O=C(O)c1cc(-c2ccc(C=C3C(=O)c4ccccc4C3=O)o2)ccc1O 102%, O=C(O)C1C2C=CC(O2)C1C(=O)Nc1nccs1 (stereo unspecified) 104%, Cc1c(C#N)c2nc3ccccc3n2c(=O)/c1=C\c1c(O)n(-c2ccc(Br)cc2)[nH]c1=O 103%, CN(C)c1ccc(/C=C2\SC(=S)N(c3cccc(C(=O)O)c3)C2=O)cc1 104%

inhibition, 103% (active) and 14.1% (inactive):
CCOc1ccccc1C(=O)NCc1ccco1

inhibition, inactive:
CC(C)c1ccc(C=NCCCO)cc1 -12.6%, CC1=NN(c2ccc(S(N)(=O)=O)cc2)C(=O)/C1=C\c1ccc(-c2ccc(Cl)c(C(=O)O)c2)o1 9.9%, Clc1ccccc1OCCCN1CCOCC1 -7.9%, O=C1NC(=O)N(c2cccc(Br)c2)C(=O)/C1=C/c1cccc([N+](=O)[O-])c1 9.5%, COc1ccc(CC(=O)Nc2ccc(-c3ccc(NC(=O)Cc4ccc(OC)cc4)c(OC)c3)cc2OC)cc1 -17.3%, Cc1cccc(NC(=O)/C(C#N)=C/c2ccc(-c3ccccc3[N+](=O)[O-])o2)c1 2.3%, Cc1cc2oc(=O)cc(C)c2cc1NC(=O)c1ccccc1 -31.1%, COC(=O)c1ccccc1NC(=O)c1cncc(Br)c1 5.5% and 4.4%, O=C(CCc1ccccc1)Nc1ccc(Cl)cc1 5.1%, COc1ccc(/C=C2\C(=O)NC(=S)N(c3ccc(Br)cc3)C2=O)cc1 8.6%, CCCC(NC(=O)c1ccccc1)C(=O)OCC(=O)Nc1sc2c(c1C(=O)OCC)CCCC2 (stereo unspecified) 1.3%, O=C1c2ccc3c4c(ccc(c24)C(=O)N1CCOc1ccccc1)CC3 3.5%, CCN1C(=O)/C(=C\c2cn(CCOc3ccc(Br)cc3)c3ccccc23)SC1=S 2.4%, Cc1ccc(-c2csc(NC(=O)c3ccc(Cl)cc3)n2)cc1 7%, COc1ccc(CCNC(=O)COc2ccc(Br)cc2)cc1OC -20%, Cc1cc(Cl)ccc1OCC(=O)O/N=C(\N)c1ccncc1 -14.4%, CC(=O)n1nc(C)c2c1C[C@@H]1[C@H]2C1(C)C 2.1%, COc1ccc(-c2noc(-c3ccc(Br)cc3)n2)cc1 -4.6%, COCCNC(=O)/C(=C/c1ccc(-c2cc(Cl)ccc2Cl)o1)NC(=O)c1ccc(C)cc1 5.9%, O=C1/C(=C/c2ccc(Br)cc2)SC(=S)N1CCc1ccccc1 3.2%, CCOc1ccc(C(=O)Nc2ccc(I)cc2Cl)cc1[N+](=O)[O-] 3.7%, O=c1[nH]c2ccc(Br)cc2c(-c2ccccc2)c1C1=NNC(c2ccc([N+](=O)[O-])cc2)C1 (stereo unspecified) 7.3%, COc1ccc(-c2nc(-c3ccccc3)no2)c(OC)c1 16.7%, O=C(NC(=O)C(Cl)(Cl)Cl)Nc1ccc(Cl)c(Cl)c1 3.7%, CCOC(=O)c1ccc(N2NC(=O)/C(=C/c3ccc(Br)cc3)C2=O)cc1 6.5%, CC(=O)c1ccc(NS(=O)(=O)c2ccccc2[N+](=O)[O-])cc1 3%, O=C(COc1ccc2ccccc2c1Br)c1ccc(Br)cc1 3%, O=Cc1ccc(/C=C2/SC(=S)N(c3cccc(Cl)c3)C2=O)cc1 4.5%, CCOc1ccc2cc(S(=O)(=O)NCC3CCCO3)ccc2c1 (stereo unspecified) 0.1%, CC(C)(O)C#Cc1ccc(C2C3=C(CC(C)(C)CC3=O)OC3=C2C(=O)CC(C)(C)C3)cc1 1.5%, CCOC(=O)c1cnn(-c2ccccc2)c1NC(=O)c1ccc([N+](=O)[O-])cc1 1.7%, CCC(=O)Nc1sc(C(=O)N2CCCCC2)c(C)c1C#N 7.4%, COc1cc(/C=c2\sc3nc4c(C)cc(C)cc4n3c2=O)cc(Br)c1O 5.3%, Cc1[nH]n(-c2ccccc2)c(=O)c1/C=N/N(C)C -5.9%, O=C(Cc1ccc(Cl)cc1)Nc1ccc(Cl)cc1C(=O)O 1.2%, CC1CCOP(=O)(C(Nc2ccc([N+](=O)[O-])cc2)c2ccc(Br)cc2)O1 (stereo unspecified) -6%, O=C(O)C(Sc1nc2ccccc2s1)c1ccccc1 (stereo unspecified) -17.3%, Cc1ccc(/C=N/NC(=O)C2CC(=O)N(c3ccc(Cl)cc3)C2)cc1 (stereo unspecified) 4.9%, CCOc1cc(/C=N/NC(=O)c2cc(C)[nH]n2)ccc1Oc1ccc([N+](=O)[O-])cc1[N+](=O)[O-] 6.3%, COc1ccc(NCN2C(=O)CSC2=O)cc1Cl 5.1%, O=C(NCc1ccco1)Nc1ccncc1 -1.8%, O=C1c2ccccc2C(=O)c2c(NC3CCCCC3)cccc21 -14.5%, CCOC(=O)C1=C(C)N=c2s/c(=C\c3ccc4c(c3)OCO4)c(=O)n2C1c1ccc(C)cc1 (stereo unspecified) 1.8%, CCOC(=O)c1c(N)sc(C)c1CC -13.6%, Cc1ccc(N(CC(O)CN2CCCC2)S(=O)(=O)c2ccccc2)cc1 (stereo unspecified) -3.8%, COc1ccccc1NCN1C(=O)S/C(=C/c2ccccc2F)C1=O -9.9%, O=C(O)CCCN1C(=O)/C(=C/c2ccccc2)SC1=S 8.8%, Cc1ccc(-c2cc(C(=O)N3CC(C)CC(C)C3)c3ccccc3n2)cc1C (stereo unspecified) -17%, Cc1ccc(C)c(-c2cc(C(=O)NN)c3ccccc3n2)c1 5%, COc1ccc(-c2nc3ccccc3c(C(=O)Nc3ccc(C(C)=O)cc3)c2C)cc1 -9.2%, COc1ccc(C(=O)Nc2nc(C34CC5CC(CC(C5)C3)C4)c(C)s2)cc1 -13.5%, CCCCOc1c([N+](=O)[O-])cc([N+](=O)[O-])c2nsnc12 10.8%
